Experiments:
Assay in all cases: log2 ratio of Biotin-Ahx-Ub-VS probe labelling (fragment/DMSO); higher = less target engagement (more negative = stronger competition), active = hit call of the paper (q ≤ 0.05, log2 ratio ≤ -1)
Details in all cases: compound concentration: 200 uM; treatment time: 3 h
USP42 = target: T1, USP42 (UniProt Q9H9J4)
T1 sequence (whole entry): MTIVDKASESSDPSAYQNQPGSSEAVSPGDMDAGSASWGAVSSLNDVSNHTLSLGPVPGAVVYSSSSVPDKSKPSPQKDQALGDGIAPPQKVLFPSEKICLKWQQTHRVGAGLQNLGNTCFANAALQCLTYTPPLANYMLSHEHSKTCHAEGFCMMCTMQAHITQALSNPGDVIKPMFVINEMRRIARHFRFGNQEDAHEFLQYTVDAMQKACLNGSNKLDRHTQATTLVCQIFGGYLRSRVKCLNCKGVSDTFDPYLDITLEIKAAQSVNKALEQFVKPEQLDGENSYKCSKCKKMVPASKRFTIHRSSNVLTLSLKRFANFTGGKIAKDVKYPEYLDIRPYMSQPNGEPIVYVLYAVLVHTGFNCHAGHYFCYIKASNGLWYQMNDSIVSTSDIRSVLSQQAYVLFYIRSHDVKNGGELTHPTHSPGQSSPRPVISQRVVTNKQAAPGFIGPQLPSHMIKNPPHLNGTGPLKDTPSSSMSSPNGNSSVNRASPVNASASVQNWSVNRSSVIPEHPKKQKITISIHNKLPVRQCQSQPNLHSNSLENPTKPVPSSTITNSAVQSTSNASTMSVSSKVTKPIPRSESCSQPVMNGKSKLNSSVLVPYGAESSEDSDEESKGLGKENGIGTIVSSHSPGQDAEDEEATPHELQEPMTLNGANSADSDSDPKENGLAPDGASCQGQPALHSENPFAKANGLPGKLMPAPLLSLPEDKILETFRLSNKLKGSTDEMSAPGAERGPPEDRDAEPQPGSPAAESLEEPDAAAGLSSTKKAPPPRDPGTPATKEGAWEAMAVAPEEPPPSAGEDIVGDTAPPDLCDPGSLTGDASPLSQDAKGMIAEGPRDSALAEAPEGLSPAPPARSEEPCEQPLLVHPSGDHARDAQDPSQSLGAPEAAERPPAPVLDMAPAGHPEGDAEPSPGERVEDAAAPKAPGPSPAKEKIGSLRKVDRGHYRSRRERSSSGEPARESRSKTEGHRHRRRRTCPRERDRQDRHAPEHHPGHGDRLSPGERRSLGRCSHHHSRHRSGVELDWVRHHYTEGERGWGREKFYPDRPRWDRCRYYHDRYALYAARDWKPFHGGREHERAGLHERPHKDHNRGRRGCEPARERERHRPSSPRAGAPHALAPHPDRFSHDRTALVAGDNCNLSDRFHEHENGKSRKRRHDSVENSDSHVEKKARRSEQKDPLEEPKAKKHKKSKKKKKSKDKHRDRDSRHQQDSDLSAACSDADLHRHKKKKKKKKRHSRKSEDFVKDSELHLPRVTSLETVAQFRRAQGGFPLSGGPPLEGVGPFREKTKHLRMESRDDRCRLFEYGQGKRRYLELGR
How it was run: (§1)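 HEK293T lysate (495 µg per sample, in Tris/CHAPS/IGEPAL buffer with protease inhibitors) was exposed in triplicate for 3 h to fragment at 200 µM or to vehicle, then to Biotin-Ahx-Ub-VS at 0.5 µM final for 1 h. Labelled DUBs were enriched on NeutrAvidin, digested with LysC and trypsin, and analysed by diaPASEF LC-MS/MS. Spectronaut label-free quantities were normalised to the global median, and values are average log2 ratios of fragment over vehicle from an unpaired t-test. Only proteins with ≥2 unique peptides were used.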

USP46 = USP46 (UniProt P62068)
How it was run: as §1

USP47 = target: T2, USP47 (UniProt Q96K76)
T2 sequence (whole entry): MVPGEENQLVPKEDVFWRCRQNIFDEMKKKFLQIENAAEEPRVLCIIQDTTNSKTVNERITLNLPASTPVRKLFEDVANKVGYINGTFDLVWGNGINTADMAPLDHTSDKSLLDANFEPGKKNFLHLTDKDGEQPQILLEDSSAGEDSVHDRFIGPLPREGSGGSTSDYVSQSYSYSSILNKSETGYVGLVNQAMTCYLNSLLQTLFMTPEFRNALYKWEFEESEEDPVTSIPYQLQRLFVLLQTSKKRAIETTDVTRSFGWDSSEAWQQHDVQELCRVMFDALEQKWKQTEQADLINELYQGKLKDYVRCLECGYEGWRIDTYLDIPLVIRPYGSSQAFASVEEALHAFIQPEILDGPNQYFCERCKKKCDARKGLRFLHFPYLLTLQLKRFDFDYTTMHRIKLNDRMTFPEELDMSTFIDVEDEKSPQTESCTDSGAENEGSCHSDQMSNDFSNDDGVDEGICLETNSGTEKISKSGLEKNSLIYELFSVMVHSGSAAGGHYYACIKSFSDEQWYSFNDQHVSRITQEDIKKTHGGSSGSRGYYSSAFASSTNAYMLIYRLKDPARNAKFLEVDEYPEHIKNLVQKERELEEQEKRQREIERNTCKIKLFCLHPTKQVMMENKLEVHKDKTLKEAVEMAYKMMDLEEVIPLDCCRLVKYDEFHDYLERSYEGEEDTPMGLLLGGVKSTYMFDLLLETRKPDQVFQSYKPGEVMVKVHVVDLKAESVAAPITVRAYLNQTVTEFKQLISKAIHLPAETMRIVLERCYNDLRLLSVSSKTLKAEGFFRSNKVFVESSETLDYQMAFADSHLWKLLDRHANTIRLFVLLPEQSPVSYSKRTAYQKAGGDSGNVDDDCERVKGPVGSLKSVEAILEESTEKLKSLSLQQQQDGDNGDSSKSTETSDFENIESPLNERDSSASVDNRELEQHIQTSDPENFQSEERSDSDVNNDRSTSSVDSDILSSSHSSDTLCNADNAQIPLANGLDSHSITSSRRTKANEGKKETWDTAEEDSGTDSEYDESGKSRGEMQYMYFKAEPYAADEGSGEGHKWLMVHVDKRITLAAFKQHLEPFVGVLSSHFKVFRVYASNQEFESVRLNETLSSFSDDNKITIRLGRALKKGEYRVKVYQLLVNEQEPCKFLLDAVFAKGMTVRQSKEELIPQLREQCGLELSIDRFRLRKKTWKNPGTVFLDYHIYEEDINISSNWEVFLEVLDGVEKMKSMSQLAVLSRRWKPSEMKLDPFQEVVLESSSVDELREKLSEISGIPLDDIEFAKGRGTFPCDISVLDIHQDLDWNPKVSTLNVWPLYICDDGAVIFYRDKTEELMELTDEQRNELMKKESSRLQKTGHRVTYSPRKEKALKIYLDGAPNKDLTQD
How it was run: as §1

USP48 = target: T3, USP48 (UniProt Q86UV5)
T3 sequence (whole entry): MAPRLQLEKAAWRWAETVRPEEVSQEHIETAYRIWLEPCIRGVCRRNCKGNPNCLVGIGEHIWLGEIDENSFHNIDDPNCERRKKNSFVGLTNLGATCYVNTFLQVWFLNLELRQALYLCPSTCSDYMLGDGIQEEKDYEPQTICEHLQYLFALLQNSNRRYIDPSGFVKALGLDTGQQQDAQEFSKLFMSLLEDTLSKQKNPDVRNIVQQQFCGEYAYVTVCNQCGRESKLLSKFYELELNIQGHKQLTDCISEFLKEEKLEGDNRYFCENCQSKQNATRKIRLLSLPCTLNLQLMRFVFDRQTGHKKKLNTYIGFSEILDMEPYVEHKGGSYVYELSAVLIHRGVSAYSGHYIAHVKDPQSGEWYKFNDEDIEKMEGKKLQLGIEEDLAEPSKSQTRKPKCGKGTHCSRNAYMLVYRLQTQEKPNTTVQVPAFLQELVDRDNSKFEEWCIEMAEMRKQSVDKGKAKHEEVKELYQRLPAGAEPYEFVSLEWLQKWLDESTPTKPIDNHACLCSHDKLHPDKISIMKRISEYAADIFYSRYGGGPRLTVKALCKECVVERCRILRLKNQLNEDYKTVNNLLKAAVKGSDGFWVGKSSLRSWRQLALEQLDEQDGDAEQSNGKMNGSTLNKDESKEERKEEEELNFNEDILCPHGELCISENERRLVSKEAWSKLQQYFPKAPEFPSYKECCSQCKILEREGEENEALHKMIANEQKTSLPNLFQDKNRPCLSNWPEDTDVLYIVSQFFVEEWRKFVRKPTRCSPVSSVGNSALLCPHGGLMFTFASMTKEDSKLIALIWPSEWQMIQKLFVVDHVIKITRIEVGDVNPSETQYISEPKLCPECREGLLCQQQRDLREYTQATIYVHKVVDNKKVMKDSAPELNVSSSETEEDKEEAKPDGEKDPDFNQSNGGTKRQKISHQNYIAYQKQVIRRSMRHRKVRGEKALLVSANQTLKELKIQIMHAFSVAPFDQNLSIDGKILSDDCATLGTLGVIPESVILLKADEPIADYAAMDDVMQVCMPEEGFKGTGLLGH
How it was run: as §1

USP5 = target: T4, USP5 (UniProt P45974)
T4 sequence (whole entry): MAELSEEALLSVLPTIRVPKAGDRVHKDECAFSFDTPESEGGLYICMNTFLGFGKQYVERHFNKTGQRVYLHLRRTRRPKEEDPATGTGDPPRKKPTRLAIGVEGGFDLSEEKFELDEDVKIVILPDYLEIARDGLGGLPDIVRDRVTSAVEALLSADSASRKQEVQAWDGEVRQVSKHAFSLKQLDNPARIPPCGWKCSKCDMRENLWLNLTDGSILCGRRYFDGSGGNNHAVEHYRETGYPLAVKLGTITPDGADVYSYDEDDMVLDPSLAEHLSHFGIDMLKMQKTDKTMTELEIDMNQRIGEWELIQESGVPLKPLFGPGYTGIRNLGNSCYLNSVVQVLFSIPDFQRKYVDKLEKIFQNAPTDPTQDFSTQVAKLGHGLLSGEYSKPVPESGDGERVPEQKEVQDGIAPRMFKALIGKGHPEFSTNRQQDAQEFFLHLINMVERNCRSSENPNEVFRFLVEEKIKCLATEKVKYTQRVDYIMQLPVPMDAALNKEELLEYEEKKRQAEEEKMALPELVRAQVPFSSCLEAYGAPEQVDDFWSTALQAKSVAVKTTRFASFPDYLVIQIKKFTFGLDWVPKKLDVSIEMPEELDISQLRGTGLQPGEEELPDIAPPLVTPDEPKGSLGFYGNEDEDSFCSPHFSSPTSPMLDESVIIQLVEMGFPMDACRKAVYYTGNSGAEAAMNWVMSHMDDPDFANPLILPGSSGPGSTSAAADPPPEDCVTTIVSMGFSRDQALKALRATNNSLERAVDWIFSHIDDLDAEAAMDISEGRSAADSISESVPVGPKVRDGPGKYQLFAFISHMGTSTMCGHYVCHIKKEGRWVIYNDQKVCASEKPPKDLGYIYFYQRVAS
How it was run: as §1

USP54 = USP54 (UniProt Q70EL1)
How it was run: as §1

USP7 = USP7 (UniProt Q93009)
How it was run: as §1

USP8 = target: T5, USP8 (UniProt P40818)
T5 sequence (whole entry): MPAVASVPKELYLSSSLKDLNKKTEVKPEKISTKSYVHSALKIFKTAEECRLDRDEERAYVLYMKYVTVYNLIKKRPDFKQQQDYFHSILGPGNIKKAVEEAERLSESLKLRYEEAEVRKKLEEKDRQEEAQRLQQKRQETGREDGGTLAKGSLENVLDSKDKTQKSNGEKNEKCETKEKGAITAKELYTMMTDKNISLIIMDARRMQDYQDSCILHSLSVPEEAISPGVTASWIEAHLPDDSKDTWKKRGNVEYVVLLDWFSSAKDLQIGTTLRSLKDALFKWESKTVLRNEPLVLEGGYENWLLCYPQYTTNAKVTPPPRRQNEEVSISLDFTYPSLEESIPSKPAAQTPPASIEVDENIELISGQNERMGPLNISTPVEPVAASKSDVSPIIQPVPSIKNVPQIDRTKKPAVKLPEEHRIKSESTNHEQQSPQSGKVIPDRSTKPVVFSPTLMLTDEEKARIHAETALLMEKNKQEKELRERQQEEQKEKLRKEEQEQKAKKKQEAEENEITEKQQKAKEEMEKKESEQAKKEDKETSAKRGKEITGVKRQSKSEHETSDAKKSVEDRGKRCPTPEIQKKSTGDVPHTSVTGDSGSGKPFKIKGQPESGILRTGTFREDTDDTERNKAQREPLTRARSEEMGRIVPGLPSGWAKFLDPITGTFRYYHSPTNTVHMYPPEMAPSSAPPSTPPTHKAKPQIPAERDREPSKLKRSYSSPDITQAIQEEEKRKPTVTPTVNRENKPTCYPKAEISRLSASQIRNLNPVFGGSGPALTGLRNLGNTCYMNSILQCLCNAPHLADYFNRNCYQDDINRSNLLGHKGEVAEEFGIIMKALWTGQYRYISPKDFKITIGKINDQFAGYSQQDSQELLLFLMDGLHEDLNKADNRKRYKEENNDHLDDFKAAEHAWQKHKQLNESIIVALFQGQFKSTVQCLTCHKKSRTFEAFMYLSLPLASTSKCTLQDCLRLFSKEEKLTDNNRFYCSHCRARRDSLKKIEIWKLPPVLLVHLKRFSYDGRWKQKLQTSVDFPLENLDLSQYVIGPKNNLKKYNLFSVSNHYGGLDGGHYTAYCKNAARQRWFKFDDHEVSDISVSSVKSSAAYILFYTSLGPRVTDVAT
How it was run: as §1

USP9X = USP9X (UniProt Q93008)
How it was run: as §1

UniProt O00487 = target: UniProt O00487
How it was run: as §1

Measured: log2 ratio of Biotin-Ahx-Ub-VS probe labelling

USP46, sequence (P62068 whole entry): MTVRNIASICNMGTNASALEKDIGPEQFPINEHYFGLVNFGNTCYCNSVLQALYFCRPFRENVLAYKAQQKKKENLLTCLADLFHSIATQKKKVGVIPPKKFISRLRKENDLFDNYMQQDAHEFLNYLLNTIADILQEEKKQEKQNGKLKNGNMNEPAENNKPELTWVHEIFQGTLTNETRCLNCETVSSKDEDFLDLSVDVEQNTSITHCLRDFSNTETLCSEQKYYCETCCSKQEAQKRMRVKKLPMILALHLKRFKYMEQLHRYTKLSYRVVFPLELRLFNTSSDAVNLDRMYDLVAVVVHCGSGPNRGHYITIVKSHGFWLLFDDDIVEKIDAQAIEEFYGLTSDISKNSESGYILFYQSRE
USP54, sequence (Q70EL1 whole entry): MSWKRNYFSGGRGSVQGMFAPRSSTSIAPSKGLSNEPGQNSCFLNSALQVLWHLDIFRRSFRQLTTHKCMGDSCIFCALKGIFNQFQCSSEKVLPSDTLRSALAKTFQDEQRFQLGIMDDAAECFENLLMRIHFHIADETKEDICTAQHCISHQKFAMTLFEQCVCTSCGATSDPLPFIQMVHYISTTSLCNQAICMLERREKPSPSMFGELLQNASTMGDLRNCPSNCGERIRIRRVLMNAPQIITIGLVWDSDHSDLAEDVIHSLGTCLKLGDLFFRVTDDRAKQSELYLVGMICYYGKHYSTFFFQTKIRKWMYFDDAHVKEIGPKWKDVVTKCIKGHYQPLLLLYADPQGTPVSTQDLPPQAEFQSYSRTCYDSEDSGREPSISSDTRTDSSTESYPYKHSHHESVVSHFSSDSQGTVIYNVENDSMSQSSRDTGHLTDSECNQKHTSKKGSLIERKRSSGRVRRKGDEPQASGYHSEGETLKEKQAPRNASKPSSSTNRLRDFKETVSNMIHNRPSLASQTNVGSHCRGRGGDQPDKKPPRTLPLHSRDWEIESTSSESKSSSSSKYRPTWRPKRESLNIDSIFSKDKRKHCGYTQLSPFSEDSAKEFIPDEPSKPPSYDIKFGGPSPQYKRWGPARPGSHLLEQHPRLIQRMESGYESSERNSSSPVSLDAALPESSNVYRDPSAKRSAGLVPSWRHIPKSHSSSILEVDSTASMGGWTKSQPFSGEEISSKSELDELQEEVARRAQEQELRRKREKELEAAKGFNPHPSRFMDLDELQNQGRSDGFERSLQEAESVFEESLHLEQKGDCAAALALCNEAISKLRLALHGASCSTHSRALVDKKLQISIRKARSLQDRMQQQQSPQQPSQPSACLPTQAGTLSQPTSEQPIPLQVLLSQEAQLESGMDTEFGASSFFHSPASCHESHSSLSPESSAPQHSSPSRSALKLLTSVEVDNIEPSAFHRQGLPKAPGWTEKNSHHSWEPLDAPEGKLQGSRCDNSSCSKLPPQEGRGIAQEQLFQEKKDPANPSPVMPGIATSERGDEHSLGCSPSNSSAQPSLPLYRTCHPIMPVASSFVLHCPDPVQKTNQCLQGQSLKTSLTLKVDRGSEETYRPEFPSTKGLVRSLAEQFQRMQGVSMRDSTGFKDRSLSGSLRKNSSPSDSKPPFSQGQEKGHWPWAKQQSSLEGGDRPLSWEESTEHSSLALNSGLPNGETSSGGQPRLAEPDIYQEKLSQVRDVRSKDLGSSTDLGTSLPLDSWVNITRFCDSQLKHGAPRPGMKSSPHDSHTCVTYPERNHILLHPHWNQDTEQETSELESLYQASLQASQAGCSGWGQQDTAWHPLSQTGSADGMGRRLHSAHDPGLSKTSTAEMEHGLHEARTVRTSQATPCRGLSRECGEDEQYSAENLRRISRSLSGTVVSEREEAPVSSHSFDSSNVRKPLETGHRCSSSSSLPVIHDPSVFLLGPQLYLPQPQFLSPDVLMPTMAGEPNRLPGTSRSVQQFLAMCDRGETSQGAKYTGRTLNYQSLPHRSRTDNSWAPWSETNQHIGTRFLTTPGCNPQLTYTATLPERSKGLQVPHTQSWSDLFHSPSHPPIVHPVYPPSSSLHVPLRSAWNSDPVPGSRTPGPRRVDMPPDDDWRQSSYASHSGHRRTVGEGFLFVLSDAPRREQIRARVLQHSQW
USP7, sequence (Q93009 whole entry, looked up): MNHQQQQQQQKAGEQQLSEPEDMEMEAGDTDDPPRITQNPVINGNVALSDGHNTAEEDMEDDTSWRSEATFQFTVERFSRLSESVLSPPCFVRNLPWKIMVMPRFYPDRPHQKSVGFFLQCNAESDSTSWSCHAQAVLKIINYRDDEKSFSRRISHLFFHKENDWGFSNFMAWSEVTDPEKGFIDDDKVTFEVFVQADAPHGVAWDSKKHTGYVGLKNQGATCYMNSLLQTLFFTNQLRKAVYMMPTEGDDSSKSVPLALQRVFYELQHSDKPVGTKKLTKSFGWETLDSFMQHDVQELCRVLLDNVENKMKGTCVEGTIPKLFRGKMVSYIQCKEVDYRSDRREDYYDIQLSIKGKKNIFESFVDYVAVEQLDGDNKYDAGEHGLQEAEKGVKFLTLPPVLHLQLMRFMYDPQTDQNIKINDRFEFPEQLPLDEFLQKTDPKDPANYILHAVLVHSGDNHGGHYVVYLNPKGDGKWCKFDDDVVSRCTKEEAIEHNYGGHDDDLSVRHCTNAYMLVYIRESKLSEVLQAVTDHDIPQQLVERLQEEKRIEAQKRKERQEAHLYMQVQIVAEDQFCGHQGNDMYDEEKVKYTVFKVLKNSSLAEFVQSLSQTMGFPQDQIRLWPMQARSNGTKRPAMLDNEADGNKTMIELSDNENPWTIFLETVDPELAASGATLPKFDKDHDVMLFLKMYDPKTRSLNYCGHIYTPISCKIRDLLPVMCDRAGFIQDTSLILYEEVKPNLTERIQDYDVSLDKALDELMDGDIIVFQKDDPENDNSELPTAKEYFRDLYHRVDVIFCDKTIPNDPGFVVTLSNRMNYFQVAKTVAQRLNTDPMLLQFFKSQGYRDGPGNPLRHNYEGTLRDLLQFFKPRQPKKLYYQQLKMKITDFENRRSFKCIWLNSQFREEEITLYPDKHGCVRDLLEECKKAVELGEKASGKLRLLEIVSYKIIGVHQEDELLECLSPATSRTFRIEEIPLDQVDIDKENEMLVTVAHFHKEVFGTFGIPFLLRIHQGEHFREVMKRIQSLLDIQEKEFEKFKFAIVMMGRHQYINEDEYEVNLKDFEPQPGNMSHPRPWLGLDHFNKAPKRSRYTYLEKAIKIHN
UniProt O00487, sequence (O00487 whole entry): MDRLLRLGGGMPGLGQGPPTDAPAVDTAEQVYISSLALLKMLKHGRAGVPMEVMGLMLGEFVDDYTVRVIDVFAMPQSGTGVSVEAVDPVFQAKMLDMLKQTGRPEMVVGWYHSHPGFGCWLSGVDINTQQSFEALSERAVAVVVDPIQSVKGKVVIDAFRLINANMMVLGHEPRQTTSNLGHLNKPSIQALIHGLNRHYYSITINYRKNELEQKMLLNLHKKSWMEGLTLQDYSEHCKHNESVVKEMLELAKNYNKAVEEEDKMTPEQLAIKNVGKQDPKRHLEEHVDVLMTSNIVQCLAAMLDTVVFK

Cc1nc(CN2CCN(C(=O)CCl)CC2)cs1
inactive: USP42 0.251 | USP46 -0.246 | USP47 -0.236 | USP48 -0.0313 | USP5 -0.643 | USP54 -0.00411 | USP7 -0.473 | USP8 -0.444 | USP9X -0.168 | UniProt O00487 -0.171

CN(CCC(O)c1ccc(Br)cc1)C(=O)CCl (stereo not given)
inactive: USP42 0.556 | USP46 -0.218 | USP47 -0.526 | USP48 -0.691 | USP5 -0.00644 | USP54 0.00894 | USP7 -0.612 | USP8 -0.072 | USP9X -0.275 | UniProt O00487 -0.00696

Cc1cccnc1NC(=O)C1CCN(C(=O)CCl)CC1.Cl
inactive: USP42 -0.427 | USP46 -0.0664 | USP47 -0.337 | USP48 -0.172 | USP5 -0.0361 | USP54 0.628 | USP7 -0.121 | USP8 -0.221 | USP9X -0.327 | UniProt O00487 0.014
